Assays:
PEG-3 [1] = target: PEG-3 (UniProt Q6IN02); assay: Peg3 promoter luciferase inhibitors, potency, dose response, cell-based, HeLa, CREF/GAPDH counter-screen panel (AID 624167); conditions: CREF/GAPDH counter-screens; HeLa PEG-Prom luciferase reporter, overnight, run 1, dose range 1, at 100 µM (top of the series) unless noted
PEG-3 [2] = target: PEG-3 (UniProt Q6IN02); assay: as above; conditions: CREF/GAPDH counter-screens; HeLa PEG-Prom luciferase reporter, overnight, run 2, dose range 1, at 100 µM (top of the series) unless noted

Chain of PEG-3 (Q6IN02 whole entry, looked up): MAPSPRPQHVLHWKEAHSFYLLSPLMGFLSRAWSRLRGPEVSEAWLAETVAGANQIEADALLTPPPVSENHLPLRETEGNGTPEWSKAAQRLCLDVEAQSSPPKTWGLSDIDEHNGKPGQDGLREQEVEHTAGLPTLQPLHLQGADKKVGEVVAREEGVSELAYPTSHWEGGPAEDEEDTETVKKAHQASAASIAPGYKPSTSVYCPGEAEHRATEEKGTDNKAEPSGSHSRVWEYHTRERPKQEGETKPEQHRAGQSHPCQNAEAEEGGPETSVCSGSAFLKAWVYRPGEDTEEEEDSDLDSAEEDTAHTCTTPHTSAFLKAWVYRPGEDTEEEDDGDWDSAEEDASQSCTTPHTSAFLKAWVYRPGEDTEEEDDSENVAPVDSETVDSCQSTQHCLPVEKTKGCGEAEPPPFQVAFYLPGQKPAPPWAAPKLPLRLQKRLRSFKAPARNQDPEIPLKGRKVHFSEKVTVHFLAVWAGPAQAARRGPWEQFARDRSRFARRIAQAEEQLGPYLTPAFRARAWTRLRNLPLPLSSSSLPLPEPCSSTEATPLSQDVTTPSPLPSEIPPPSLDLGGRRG

Row | Structure (SMILES) | inhibition (PEG-3 [1]) [%] | inhibition (PEG-3 [2]) [%]
1 | CCCCC(=O)NC(c1ccccc1Cl)c1ccc2cccnc2c1O (configuration not stated) | 70.2 | 87.3
2 | CC(C)CC(N)c1csc(NC(=O)Nc2ccccc2C(C)(C)C)n1 (configuration not stated) | 102 | 101
3 | CCN(CC)CCn1c2ccccc2c2cnc(N)c(C#N)c21 | 101 | 102
4 | CSc1ccc2c(c1)C(N1CCN(C)CC1)Cc1ccccc1S2 (configuration not stated) | 102 | 98.9
5 | Cc1cccc2c1-c1sc(C(=O)NCCCN3CCCC(C)C3)cc1CO2 (configuration not stated) | 99.3 | 98.5
6 | CS(=O)(=O)c1ccc(C(=O)NCCN2C(=O)S/C(=C\c3cccnc3)C2=O)cc1[N+](=O)[O-] | 102 | 99.2
7 | O=S(=O)(c1cccs1)N1CCN(c2ccnc3cc(Cl)ccc23)CC1 | 83.3 | 90.7
8 | CCOC(=O)c1sc2nc(CSc3ccccc3)nc(N3CCCN(C)CC3)c2c1C | 101 | 99
9 | CCc1ccc2c(c1)Sc1ccccc1CC2N1CCN(C)CC1 (configuration not stated) | 102 | 102
10 | COc1ccc(CCn2c(=N)c(C(=O)NC3CCCC3)cc3c(=O)n4cccc(C)c4nc32)cc1 | 44.4 | 47.1
11 | COc1ccc(C2NCCc3c2[nH]c2ccccc32)cc1COc1ccc(F)cc1 (configuration not stated) | 98.9 | 101
12 | COc1ccccc1CN(C)C(=O)c1cc(-c2cccs2)nc2ccccc12 | 99 | 98.8
13 | CCCn1c(=N)n(CC(=O)c2ccc(Cl)cc2)c2ccccc21 | 101 | 100
14 | C[C@@H](C(=O)Nc1ccc2c(c1)OCCO2)n1c(=O)[nH]c2ccccc2c1=O | 53.8 | 39.3
15 | Cc1c(OCC(=O)NC2CC(C)(C)NC(C)(C)C2)ccc2c1oc(=O)c1ccccc12 | 98 | 101
16 | CN(C)CCNc1ccc(CO)c2oc3ccc(O)cc3c(=O)c12 | 99.1 | 101

Row | Structure (SMILES) | inhibition (PEG-3 [1]) [%] | inhibition (PEG-3 [2]) [%]
17 | COc1ccc(CCNC(=O)c2cc3c(=O)n4ccccc4nc3n(C3CCCCC3)c2=N)cc1 | 102 | 102
18 | CCC(=C(c1ccc(OC)cc1)c1ccc(OC)cc1)c1cn(CC(O)CN2CCN(C)CC2)c2ccccc12 (configuration not stated) | 99.5 | 98.3
19 | CC(=O)c1cccc(NC(=O)c2cccc3c(-c4cccnc4)coc23)c1 | 36.4 | 47
20 | CCN(CC)CCNC(=O)c1ccc(NC(=O)c2cccc(S(=O)(=O)N(C)C3CCCCC3)c2)cc1 | 100 | 102
21 | Cc1cc(C)c(CN2CCN(CCCn3cnc(C(=O)Nc4ccc(C)c(C)c4)n3)CC2)c(C)c1 | 102 | 101
22 | CN(C)C=NC(=O)c1[nH]c2ccc(Cl)cc2c1-c1ccccc1 | 98.6 | 96.5
23 | COC(=O)c1ccccc1-c1ccc(/C=N/Nc2nc(N3CCCC3)nc(N3CCCC3)n2)o1 | 100 | 102
24 | Cc1c(C(=O)N2CCN(c3ccc(F)cc3)CC2)sc2ncnc(N3CCN(c4ccccn4)CC3)c12 | 67.2 | 77.6
25 | Cc1ccc2[nH]c3c(c2c1)CCCC3NC(=O)CCl (configuration not stated) | 97 | 96.5
26 | NCCc1c(-c2ccccc2)n(-c2ccccc2)c2ccccc12 | 97.5 | 102
27 | CC(C)(C)OC(=O)CC(S(=O)(=O)c1ccccc1)S(=O)(=O)c1ccccc1 | 102 | 101
28 | Cc1cc(C)nc(NC(=O)c2c(F)c(F)c(F)c(C(=O)Nc3cc(C)cc(C)n3)c2F)c1 | 96.5 | 98.3
29 | Cc1ccc(Cn2c(=N)n(CC(=O)c3ccccc3)c3ccccc32)cc1 | 101 | 102
30 | CCC(C)Sc1ccc(-c2nc3ccccn3c2NCc2ccccc2)cc1OC (configuration not stated) | 102 | 89.4
31 | COc1ccccc1NC(=O)Nc1nc(C(N)CCc2ccccc2)cs1 (configuration not stated) | 95.9 | 102

— PubChem BioAssay
